The source made the active and inactive calls. Unless noted, how the calls were made is not given here.
Experiments:
[1] = tested on: Wnt5a (protein binding on small-molecule microarray); test: small molecules binding Wnt5a protein – biophysical, small-molecule microarray, 635/667 nm fluorescence, primary screen (AID 1142); settings: 635 nm fluorescence, higher = more signal;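 further: fluorescence read at 667 nm with signal to noise per printed feature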
[2] = ATP-based viability of Huh7 replicon cells – cell-based, CellTiter-Glo luminescence, basal, 48 h, cytotoxicity control for HCV replication inhibitor project, primary screen (AID 1143); settings: higher = more signal, called active from +8 up or from −8 down;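 further: Huh7 hepatoma cells carrying a hepatitis C replication reporter with no stimulus; test concentration not given here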
[3] = Pseudomonas biofilm growth suppression – PAO1 strain, BacTiter-Glo luminescence, LB-PBS, primary screen (AID 1144); settings: P. aeruginosa PAO1 biofilm, 12 h, higher = more signal
[4] = basal CRE-LacZ reporter activity in PC12 – cell-based, unstimulated, primary screen (AID 1145); settings: no forskolin, luminescence, 4.5 h, higher = more signal, called active from +8 up or from −8 down
[5] = forskolin-driven CRE-LacZ activity in PC12 – cell-based, CRE-LacZ reporter, forskolin-stimulated, primary screen (AID 1146); settings: luminescence, 4.5 h, higher = more signal, called active from +8 up or from −8 down;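 further: PC12 cells with 6xCRE LacZ reporter stimulated by forskolin 10 µM; beta-galactosidase reporter signal reflecting CREB driven transcription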
[6] = molecular target: Streptavidin (Streptomyces avidinii) (UniProt P22629); test: compounds binding control protein streptavidin – biophysical, small-molecule microarray, 635/667 nm fluorescence, artefact control for SMM compound annotation, primary screen (AID 1147); settings: higher = more signal;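 further: signal reflects streptavidin binding to arrayed compounds as a control protein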
Sequence of Streptavidin (Streptomyces avidinii) (P22629 whole entry, looked up): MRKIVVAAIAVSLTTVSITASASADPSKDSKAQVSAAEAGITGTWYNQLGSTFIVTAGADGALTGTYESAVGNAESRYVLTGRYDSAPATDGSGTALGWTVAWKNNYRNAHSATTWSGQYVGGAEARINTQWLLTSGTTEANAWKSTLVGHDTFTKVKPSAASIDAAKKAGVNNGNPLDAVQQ

[7] = probe aInhba binding on compound microarray – biochemical, small-molecule microarray, 635/667 nm fluorescence, primary screen (AID 1148); settings: higher = more signal;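 further: score merges 667nm spot fluorescence with signal-to-noise for antibody binding to printed compounds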
Torsin-1A (Homo sapiens) [8] = molecular target: Torsin-1A (Homo sapiens) (UniProt O14656); test: TOR1A wild-type binding on microarray – cell lysate, small-molecule microarray, lysate, 635/667 nm, primary screen (AID 1149); settings: COS7 hTOR1A-WT lysate, 635 nm fluorescence, higher = more signal
Sequence of Torsin-1A (Homo sapiens) (O14656 whole entry, looked up): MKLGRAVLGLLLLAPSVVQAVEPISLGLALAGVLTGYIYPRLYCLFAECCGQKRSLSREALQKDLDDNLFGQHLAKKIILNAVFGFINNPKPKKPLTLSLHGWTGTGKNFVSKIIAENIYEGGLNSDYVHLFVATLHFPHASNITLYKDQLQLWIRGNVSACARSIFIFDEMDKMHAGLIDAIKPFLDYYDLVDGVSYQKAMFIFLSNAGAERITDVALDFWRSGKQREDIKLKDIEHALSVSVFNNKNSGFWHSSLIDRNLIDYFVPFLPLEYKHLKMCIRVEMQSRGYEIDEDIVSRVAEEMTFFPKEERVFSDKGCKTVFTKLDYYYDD

Torsin-1A (Homo sapiens) [9] = molecular target: Torsin-1A (Homo sapiens) (UniProt O14656); test: torsin A mutant lysate binding on microarrays – cell lysate, small-molecule microarray, COS7 lysate, 635/667 nm fluorescence, primary screen (AID 1150); settings: COS7 hTOR1A mutant lysate, 635 nm fluorescence, higher = more signal;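 further: score pools 667 nm emission and signal to noise measuring lysate protein binding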
[10] = tested on: Sonic hedgehog protein (Shh); test: Sonic hedgehog microarray binding compounds – biochemical, small-molecule microarray, 635/667 nm fluorescence, primary screen (AID 1151); settings: 635 nm fluorescence, higher = more signal;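 further: Shh protein binding to compounds spotted on small-molecule microarray slides; score combines spot fluorescence intensity with signal-to-noise across triplicate slides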
[11] = optical density shifts of acrAB sulA E. coli – strain DRC41, OD650, 48 h, E. coli filamentation inducer project, primary screen (AID 1152); settings: higher = more signal, called active from +8 up or from −8 down;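 further: E. coli MC1000 strain DRC41 lacking acrAB efflux pump and sulA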
[12] = probe aLefty1 binding on compound microarray – biochemical, small-molecule microarray, 635/667 nm fluorescence, primary screen (AID 1153); settings: higher = more signal;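 further: score merges spot fluorescence with signal-to-noise ratio from the scanned slide images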
[13] = plasmodial surface anion channel blockers, osmotic lysis – cell-based, P. falciparum Indochina, OD700, 1 h, primary screen (AID 1154); settings: P. falciparum Indochina infected RBC osmotic lysis, higher = more signal, called active from +8 up or from −8 down
[14] = plasmodial surface anion channel blockers, osmotic lysis – cell-based, P. falciparum Indochina, OD700, 2 h, primary screen (AID 1155);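 further: lysis reports solute entry through the parasite surface anion channel PSAC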; settings: P. falciparum Indochina infected erythrocytes, higher = more signal, called active from +8 up or from −8 down
[15] = changes in parasitized red cell lysis, either direction – P. falciparum Indochina, OD700, 3 h, PSAC antagonist project, primary screen (AID 1156); settings: P. falciparum-infected erythrocytes, osmotic lysis, higher = more signal, called active from +8 up or from −8 down
[16] = plasmodial surface anion channel blockers, osmotic lysis – cell-based, P. falciparum Indochina, OD700, 18 h, primary screen (AID 1157); settings: P. falciparum Indochina infected erythrocytes, osmotic lysis OD700, 18 h; higher = more signal, called active from +8 up or from −8 down
[17] = S6 kinase pathway phospho-S6 level changes – cell-based, A549, cytoblot, luminescence, serum-stimulated, primary screen (AID 1158); settings: 5 h, higher = more signal;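 further: serum-stimulated A549 lung adenocarcinoma cells; signal is phosphorylated S6 detected by cytoblot immunostaining with HRP secondary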
[18] = molecular target: NADPH oxidase 2 (Homo sapiens) (UniProt P04839); test: compounds shifting NOX2 Amplex Red fluorescence – cell-based, HEK293-NOX2, PMA-stimulated, NOX inhibitor project, primary screen (AID 1159); settings: 45 min, higher = more signal, called active from +8 up or from −8 down; further: test concentration not given here
Sequence of NADPH oxidase 2 (Homo sapiens) (P04839 whole entry, looked up): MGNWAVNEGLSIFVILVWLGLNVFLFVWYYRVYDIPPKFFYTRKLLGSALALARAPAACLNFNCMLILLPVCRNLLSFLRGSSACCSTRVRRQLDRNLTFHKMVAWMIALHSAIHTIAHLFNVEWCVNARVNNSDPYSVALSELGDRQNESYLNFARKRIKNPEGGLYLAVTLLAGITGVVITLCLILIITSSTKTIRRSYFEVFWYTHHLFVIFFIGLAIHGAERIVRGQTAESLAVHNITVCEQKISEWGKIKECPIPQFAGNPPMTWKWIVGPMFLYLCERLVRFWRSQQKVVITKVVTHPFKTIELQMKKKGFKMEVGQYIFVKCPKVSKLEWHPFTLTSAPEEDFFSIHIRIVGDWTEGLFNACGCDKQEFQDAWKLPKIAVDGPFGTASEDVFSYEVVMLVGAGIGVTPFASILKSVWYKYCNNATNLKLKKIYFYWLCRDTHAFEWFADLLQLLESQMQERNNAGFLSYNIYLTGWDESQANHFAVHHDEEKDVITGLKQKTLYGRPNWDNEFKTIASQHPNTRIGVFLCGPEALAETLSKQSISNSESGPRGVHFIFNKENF

[19] = molecular target: NADPH oxidase 4 (Homo sapiens) (UniProt Q9NPH5); test: compounds shifting NOX4 Amplex Red fluorescence – cell-based, HEK293-NOX4, tetracycline-induced, NOX inhibitor project, primary screen (AID 1160); settings: HEK293-NOX4, Amplex Red H2O2 fluorescence, 45 min; higher = more signal, called active from +8 up or from −8 down
Sequence of NADPH oxidase 4 (Homo sapiens) (Q9NPH5 whole entry, looked up): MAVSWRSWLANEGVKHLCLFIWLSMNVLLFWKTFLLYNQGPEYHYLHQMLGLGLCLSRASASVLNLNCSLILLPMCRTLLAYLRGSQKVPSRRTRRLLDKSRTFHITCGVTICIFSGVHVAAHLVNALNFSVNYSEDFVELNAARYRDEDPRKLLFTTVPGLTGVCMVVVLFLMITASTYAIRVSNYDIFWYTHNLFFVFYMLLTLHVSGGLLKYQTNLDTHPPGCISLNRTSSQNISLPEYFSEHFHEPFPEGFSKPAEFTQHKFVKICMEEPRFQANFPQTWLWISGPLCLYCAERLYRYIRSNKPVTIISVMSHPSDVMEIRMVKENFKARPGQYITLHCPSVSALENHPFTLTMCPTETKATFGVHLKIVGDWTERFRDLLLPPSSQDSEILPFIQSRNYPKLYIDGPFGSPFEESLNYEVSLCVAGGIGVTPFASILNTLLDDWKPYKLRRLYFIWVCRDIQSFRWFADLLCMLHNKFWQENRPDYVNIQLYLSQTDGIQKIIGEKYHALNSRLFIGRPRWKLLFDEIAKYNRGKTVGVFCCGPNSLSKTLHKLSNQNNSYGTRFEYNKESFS

[20] = molecular target: NADPH oxidase 5 (Homo sapiens) (UniProt Q96PH1); test: compounds shifting NOX5 Amplex Red fluorescence – cell-based, HEK293-NOX5, NOX inhibitor project, primary screen (AID 1161); settings: HEK293-NOX5, ionomycin, 45 min, higher = more signal
Sequence of NADPH oxidase 5 (Homo sapiens) (Q96PH1 whole entry, looked up): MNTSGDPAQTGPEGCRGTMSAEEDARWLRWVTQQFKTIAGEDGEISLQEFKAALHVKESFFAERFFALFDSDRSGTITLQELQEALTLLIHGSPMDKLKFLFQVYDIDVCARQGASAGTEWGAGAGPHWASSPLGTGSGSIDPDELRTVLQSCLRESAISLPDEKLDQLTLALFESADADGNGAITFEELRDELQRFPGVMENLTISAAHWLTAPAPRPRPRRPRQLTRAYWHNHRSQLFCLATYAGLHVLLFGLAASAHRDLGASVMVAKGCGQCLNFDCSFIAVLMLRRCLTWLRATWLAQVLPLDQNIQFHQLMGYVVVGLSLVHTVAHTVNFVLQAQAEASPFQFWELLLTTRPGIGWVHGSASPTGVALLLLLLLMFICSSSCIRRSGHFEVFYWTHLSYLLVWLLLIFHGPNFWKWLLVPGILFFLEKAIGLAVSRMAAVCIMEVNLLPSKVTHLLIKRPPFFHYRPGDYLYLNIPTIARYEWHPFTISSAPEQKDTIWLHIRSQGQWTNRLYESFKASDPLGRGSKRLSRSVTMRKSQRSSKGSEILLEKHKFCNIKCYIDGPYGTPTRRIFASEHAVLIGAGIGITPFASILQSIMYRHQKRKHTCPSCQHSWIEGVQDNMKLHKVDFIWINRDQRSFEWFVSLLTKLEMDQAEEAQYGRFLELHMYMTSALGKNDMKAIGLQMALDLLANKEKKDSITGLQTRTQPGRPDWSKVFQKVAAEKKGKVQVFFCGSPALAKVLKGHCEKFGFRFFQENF

Row | Structure (SMILES) | composite z-score [1] | z-score [2] | z-score [3] | z-score [4] | z-score [5] | composite z-score [6] | composite z-score [7] | composite z-score (Torsin-1A (Homo sapiens) [8]) | composite z-score (Torsin-1A (Homo sapiens) [9]) | composite z-score [10] | z-score [11] | composite z-score [12] | z-score [13] | z-score [14] | z-score [15] | z-score [16] | z-score [17] | z-score [18] | z-score [19] | z-score [20]
1 | COCC(=C=CC[C@H](O)c1cccc(OCCO)c1)C[C@H](O)c1ccccn1 | 0.467 | -0.0843 (inactive) | -0.368 (inactive) | 1.34 (inactive) | -0.527 (inactive) | -0.368 | 0.0497 | -0.733 | -0.526 | 1.59 | 0.941 (inactive) | -0.198 | 8.86 (active) | 1.16 (inactive) | 1.49 (inactive) | 0.674 (inactive) | 0.789 | -0.142 (inactive) | 0.154 (inactive) | -0.772
2 | COc1ccccc1CN1C(=O)c2ccccc2[C@@H](C(=O)NC(C)C)[C@@H]1c1ccc(CO)cc1 | 0.428 | -0.486 (inactive) | 0.464 (inactive) | -0.735 (inactive) | -0.784 (inactive) | 0.131 | 0.46 | -0.0764 | 0.0096 | 1.84 | 0.671 (inactive) | 0.211 | 1.18 (inactive) | 0.525 (inactive) | 0.797 (inactive) | 0.376 (inactive) | 0.0984 | 0.372 (inactive) | 1.44 (inactive) | 0.976
3 | CC1CC/C=C\[C@H]2OC34C=CCN(C(C)C)C(=O)[C@H]3N(CCCCCO)C(=O)[C@@H]4C2C(=O)O1 (stereo not given in full) | -0.432 | -0.262 (inactive) | 1.39 (inactive) | 1.67 (inactive) | -0.478 (inactive) | -1.16 | -0.157 | -1.14 | -0.751 | -0.375 | 0.881 (inactive) | -0.15 | -0.54 (inactive) | 0.0524 (inactive) | 0.66 (inactive) | 0.427 (inactive) | -0.61 | 0.745 (inactive) | -0.338 (inactive) | 1.05
4 | C[C@H]1C2=C3C(CC[C@H]4C(OCc5ccc(F)cc5C(F)(F)F)OC[C@](C)([C@@H]34)N(C(=O)OC(C)(C)C)C2)C(CO)C1CO (stereo not given in full) | 0.24 | -2.85 (inactive) | 0.36 (inactive) | 0.779 (inactive) | 0.677 (inactive) | 1.38 | -0.0214 | 0.28 | 0.222 | -1.38 | -2.8 (inactive) | 0.687 | 1.94 (inactive) | 0.368 (inactive) | 2.1 (inactive) | 0.864 (inactive) | 0.118 | -0.678 (inactive) | -2.59 (inactive) | -1.97
